Results as given in PubChem BioAssay.
Calls of active or inactive are those of the source.

Assays:
[1] = binders of probe aFSTL3 on microarray, primary screen, stem cell growth factor project, biochemical, small-molecule microarray, fluorescence 635/667 (AID 1064); conditions: higher = more signal;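 also: measures binding of the biotinylated anti-FSTL3 antibody to printed compounds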
[2] = binders from COS7 lysate, DM2A8 probe, primary screen, torsin A project, cell lysate, small-molecule microarray, fluorescence 635/667 (AID 1065); conditions: higher = more signal, COS7 lysate expressing mutant human TOR1A
[3] = binders of probe aFGF2 on microarray, primary screen, stem cell growth factor project, biochemical, small-molecule microarray, fluorescence 635/667 (AID 1067); conditions: higher = more signal;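 also: measures binding of biotinylated aFGF2 protein to printed compounds on slides; z-score merges feature fluorescence and signal-to-noise across triplicate slides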
[4] = binders of probe aFGF10 on microarray, primary screen, stem cell growth factor project, biochemical, small-molecule microarray, fluorescence 635/667 (AID 1071); conditions: higher = more signal;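 also: score merges 667 nm spot intensity and signal to noise from triplicate slides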
[5] = target: Neurogenic locus notch homolog protein 2 (Homo sapiens) (UniProt Q04721); assay: Notch2 binders on small-molecule microarrays, primary screen, biochemical, small-molecule microarray, 635 nm fluorescence, stem cell growth factors (AID 1073); conditions: Notch2 binding, higher = more signal
Chain of Neurogenic locus notch homolog protein 2 (Homo sapiens) (Q04721 whole entry, looked up, canonical isoform): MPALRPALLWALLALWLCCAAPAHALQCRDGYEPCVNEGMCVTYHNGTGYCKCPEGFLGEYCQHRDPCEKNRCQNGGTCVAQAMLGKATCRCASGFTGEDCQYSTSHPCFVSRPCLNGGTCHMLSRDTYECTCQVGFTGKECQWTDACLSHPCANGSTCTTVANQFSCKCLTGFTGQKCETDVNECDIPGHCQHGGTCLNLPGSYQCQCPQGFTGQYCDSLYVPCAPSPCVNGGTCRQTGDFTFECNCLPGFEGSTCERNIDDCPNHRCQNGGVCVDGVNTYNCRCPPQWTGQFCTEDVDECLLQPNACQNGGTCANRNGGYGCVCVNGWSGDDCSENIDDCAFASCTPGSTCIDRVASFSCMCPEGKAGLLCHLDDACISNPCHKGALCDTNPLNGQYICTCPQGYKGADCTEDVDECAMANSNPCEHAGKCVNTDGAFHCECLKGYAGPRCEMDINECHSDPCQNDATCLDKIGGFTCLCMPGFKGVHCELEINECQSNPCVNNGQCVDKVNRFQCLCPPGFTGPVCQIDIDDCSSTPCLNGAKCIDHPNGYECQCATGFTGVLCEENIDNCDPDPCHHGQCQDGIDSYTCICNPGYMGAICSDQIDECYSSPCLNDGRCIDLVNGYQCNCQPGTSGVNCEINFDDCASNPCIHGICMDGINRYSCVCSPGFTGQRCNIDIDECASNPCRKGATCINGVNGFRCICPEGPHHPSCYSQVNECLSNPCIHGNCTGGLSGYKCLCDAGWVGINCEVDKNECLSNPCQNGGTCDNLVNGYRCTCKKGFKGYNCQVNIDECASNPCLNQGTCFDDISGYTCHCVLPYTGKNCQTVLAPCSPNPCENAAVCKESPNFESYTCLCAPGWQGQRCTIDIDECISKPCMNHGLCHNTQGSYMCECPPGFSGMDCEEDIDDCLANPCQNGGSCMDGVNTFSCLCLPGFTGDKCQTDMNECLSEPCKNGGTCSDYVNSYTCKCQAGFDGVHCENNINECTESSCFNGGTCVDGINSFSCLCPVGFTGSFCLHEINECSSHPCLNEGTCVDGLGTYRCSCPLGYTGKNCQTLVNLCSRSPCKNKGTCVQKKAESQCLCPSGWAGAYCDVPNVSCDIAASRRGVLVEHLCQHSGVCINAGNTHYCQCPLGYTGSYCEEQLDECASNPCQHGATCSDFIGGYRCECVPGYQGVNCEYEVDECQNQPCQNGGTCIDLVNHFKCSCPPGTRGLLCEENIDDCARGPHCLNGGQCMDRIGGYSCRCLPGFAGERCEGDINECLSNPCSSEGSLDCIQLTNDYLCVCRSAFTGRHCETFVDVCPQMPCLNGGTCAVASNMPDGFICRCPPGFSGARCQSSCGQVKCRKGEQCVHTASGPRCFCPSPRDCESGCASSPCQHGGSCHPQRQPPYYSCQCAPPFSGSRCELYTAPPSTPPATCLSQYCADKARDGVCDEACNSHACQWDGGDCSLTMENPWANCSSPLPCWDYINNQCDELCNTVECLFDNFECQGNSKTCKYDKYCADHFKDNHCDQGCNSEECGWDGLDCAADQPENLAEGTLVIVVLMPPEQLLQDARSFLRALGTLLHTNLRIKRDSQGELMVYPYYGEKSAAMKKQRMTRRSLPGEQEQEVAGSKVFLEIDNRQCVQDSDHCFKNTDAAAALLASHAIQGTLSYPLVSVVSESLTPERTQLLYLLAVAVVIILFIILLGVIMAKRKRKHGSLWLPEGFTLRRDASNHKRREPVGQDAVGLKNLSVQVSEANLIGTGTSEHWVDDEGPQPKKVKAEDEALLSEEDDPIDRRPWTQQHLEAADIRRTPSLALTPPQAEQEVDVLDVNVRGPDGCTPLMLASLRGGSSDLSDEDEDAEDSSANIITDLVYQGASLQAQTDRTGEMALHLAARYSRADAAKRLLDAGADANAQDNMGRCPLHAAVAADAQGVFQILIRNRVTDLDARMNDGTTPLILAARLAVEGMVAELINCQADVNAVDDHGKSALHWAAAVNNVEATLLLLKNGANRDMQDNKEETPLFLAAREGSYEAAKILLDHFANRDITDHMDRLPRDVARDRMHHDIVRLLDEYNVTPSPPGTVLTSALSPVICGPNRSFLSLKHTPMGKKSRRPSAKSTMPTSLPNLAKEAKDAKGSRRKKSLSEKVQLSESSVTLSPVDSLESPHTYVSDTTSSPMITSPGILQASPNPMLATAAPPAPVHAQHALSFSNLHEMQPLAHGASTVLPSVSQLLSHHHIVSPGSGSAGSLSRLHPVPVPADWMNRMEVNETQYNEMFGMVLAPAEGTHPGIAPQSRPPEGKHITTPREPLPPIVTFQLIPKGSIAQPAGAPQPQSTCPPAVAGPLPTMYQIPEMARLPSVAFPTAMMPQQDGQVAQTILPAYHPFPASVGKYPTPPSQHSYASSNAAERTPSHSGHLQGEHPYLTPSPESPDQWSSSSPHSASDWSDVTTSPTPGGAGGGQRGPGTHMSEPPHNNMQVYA

[6] = target: Pro-neuregulin-1, membrane-bound isoform (Homo sapiens) (UniProt Q02297); assay: NRG1 binders on small-molecule microarrays, primary screen, psychiatric disease protein project, biochemical, small-molecule microarray, fluorescence 635/667 (AID 1075); conditions: NRG1 binding, 635 nm fluorescence, higher = more signal;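 also: score combines 667 nm spot fluorescence with signal to noise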
Chain of Pro-neuregulin-1, membrane-bound isoform (Homo sapiens) (Q02297 whole entry, looked up, the tested form may be a part, canonical isoform): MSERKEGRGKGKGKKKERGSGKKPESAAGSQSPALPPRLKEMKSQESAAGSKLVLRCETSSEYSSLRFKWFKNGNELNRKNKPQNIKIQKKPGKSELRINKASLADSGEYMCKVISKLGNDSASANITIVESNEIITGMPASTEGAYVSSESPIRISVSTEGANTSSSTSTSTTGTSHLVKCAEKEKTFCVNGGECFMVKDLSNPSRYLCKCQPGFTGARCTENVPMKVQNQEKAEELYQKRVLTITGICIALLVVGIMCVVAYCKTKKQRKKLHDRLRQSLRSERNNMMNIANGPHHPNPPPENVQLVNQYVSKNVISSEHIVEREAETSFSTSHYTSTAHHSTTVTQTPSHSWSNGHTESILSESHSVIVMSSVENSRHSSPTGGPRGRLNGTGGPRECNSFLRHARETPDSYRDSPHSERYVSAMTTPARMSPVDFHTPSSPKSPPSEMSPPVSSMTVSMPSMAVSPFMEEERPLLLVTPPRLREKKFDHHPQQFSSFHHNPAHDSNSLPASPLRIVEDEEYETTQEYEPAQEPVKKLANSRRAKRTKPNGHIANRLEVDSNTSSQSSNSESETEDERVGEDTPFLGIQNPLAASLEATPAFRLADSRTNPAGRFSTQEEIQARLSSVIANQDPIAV

[7] = tested on: Neuregulin-1 EGF-like domain; assay: binders of neuregulin-1 EGF-like domain, primary screen, biochemical, small-molecule microarray, 635 nm fluorescence (AID 1081); conditions: small-molecule microarray binding, higher = more signal;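 also: binding of the protein to compounds printed on small-molecule microarray slides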
[8] = FRG1 promoter luciferase signal modulators, primary screen, FRG1 inhibition for FSHD, cell-based, C2C12 myotubes, firefly/Renilla luciferase, luminescence (AID 1084); conditions: higher = more signal, called active from +8 up or from −8 down
[9] = binders of probe aFST on microarray, primary screen, stem cell growth factor project, biochemical, small-molecule microarray, fluorescence 635/667 (AID 1086); conditions: higher = more signal;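 also: score merges 667 nm fluorescence with signal-to-noise of each printed compound spot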
[10] = binders of probe aHhip on microarray, primary screen, stem cell growth factor project, biochemical, small-molecule microarray, fluorescence 635/667 (AID 1087); conditions: higher = more signal;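 also: score merges spot fluorescence at 667nm with spot signal to noise ratio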

Structure (SMILES)	composite z-score [1]	composite z-score [2]	composite z-score [3]	composite z-score [4]	composite z-score [5]	composite z-score [6]	composite z-score [7]	z-score [8]	composite z-score [9]	composite z-score [10]
CCOC(=O)C[C@H]1[C@H](OC(=O)c2ccc(-c3ccccc3)cc2)[C@@H](NC(=O)Cc2ccc(OC)cc2)c2cc(OCCCO)ccc2N1C(=O)c1ccccc1	-0.0117	-0.354	-0.0316	0.23	0.255	0.176	0.3	-0.831 (inactive)	0.376	-0.0391
CN(C)CCCCCCNC(=O)[C@H]1C[C@H]2C(=O)N[C@@H](CCCCN)C(=O)N2[C@H]1c1cccc(OCCO)c1	3.62	2.48	0.898	1.15	1.65	2.67	1.55	3.88 (inactive)	3.58	3.28
CCCC[C@@H]1C[C@H]1[C@@H](NC(=O)c1cccs1)c1ccc(-c2ccccc2)cc1	0.108	0.0945	0.189	0.486	0.146	-0.0051	0.411	-0.621 (inactive)	0.151	0.2
COC(=O)[C@@]1(Cc2ccc(F)cc2)[C@H]2c3cc(C(=O)N(C)C)n(Cc4cc(F)c(F)c(F)c4)c3C[C@H]2CN1C(=O)c1ccccc1	0.293	-0.528	0.261	0.593	1.77	1.61	0.971	0.621 (inactive)	1.88	0.142
COCCOC(=O)N1C(=O)[C@@]2(c3cc(C#CCC(C(=O)OC)C(=O)OC)ccc31)[C@H](c1ccccc1OCCO)N1[C@H](c3ccccc3)[C@H](c3ccccc3)OC(=O)[C@H]1[C@@H]2C(=O)NC[C@H](O)c1ccccc1	-0.0494	0.114	-0.117	0.791	0.961	1.27	1.15	-0.923 (inactive)	0.357	0.152
COCCOC(=O)N1C(=O)[C@@]2(c3ccccc31)[C@H](C(=O)N1CCc3cc(OC)c(OC)cc3C1)[C@H]1C(=O)O[C@H](c3ccccc3)[C@H](c3ccccc3)N1[C@@H]2c1ccc(OCCO)cc1	0.249	0.977	-0.279	0.509	0.832	0.0602	1.21	-1.98 (inactive)	0.412	-0.0085
C=CCNC(=O)[C@@H]1[C@H]2C(=O)O[C@H](c3ccccc3)[C@H](c3ccccc3)N2[C@H](c2ccc(O)cc2)[C@@]12C(=O)Nc1ccc(C#CCNC(N)=O)cc12	0.0358	0.135	-0.114	-0.172	-0.383	0.623	-0.0033	1.57 (inactive)	-0.633	-0.226
CC(C)C[C@@H]1NC(=O)[C@@H]2C[C@H](C(=O)NCc3ccc(F)cc3)[C@H](c3cccc(OCCO)c3)N2C1=O	0.0163	0.297	-0.0861	0.362	-0.575	-0.0212	1.32	-0.148 (inactive)	-0.405	-0.236
CCOC(=O)C1=C[C@@H](C(C)(C)C)N(S(=O)(=O)c2ccc(C)cc2)[C@H]1c1ccc(F)cc1	-0.272	0.59	0.0434	0.619	1.59	-0.11	0.69	-0.705 (inactive)	1.05	-0.0324
C=CCNC(=O)[C@@H]1[C@H]2C(=O)O[C@H](c3ccccc3)[C@H](c3ccccc3)N2[C@H](c2ccc(OCCO)cc2)[C@@]12C(=O)Nc1ccc(C#CCC(C(=O)OC)C(=O)OC)cc12	0.148	0.694	0.0185	0.721	0.89	1.81	1.3	0.141 (inactive)	0.452	0.0505
COCCOC(=O)N1C(=O)[C@@]2(c3cc(C#CCC(C(=O)OC)C(=O)OC)ccc31)[C@H](C(=O)Nc1nc3ccccc3s1)[C@H]1C(=O)O[C@H](c3ccccc3)[C@H](c3ccccc3)N1[C@@H]2c1ccccc1OCCO	0.0949	0.684	0.0821	0.807	1.49	1.48	1.24	2.19 (inactive)	0.0716	0.0873
COC(=O)[C@@]1(Cc2ccc(OC)cc2)[C@H]2c3cc(C(=O)N4CCCC4)n(CCN4CNCC4=O)c3C[C@H]2CN1C(=O)c1ccccc1	2.52	0.873	0.797	1.22	1.4	1.78	1.45	0.632 (inactive)	2.37	3.13
CCc1cccc(NC(=O)O[C@H]2[C@H](OC(=O)Nc3ccccc3-c3ccccc3)[C@@H](OC(=O)Nc3ccccc3-c3ccccc3)[C@@H](OC)O[C@@H]2CO)c1	-0.283	0.79	0.14	0.806	1.6	1.88	1.27	1.38 (inactive)	1.32	-0.104
CCCC[C@H]1OB(O)C[C@H]2C1=C(COC)C[C@H]1C(=O)N(C)C(=O)[C@H]12	-0.441	0.49	-0.144	0.18	0.364	-0.149	0.6	0.0329 (inactive)	0.106	-0.15
CC(C)=CCN[C@H](CO)c1ccccc1	-0.122	-0.428	-0.0732	0.897	0.794	-0.419	0.249	1.07 (inactive)	-0.0489	0.0129
CC(C)OC(=O)C=C1C[C@@H](c2ccccn2)O[C@@H](c2ccccn2)O1	-0.431	-0.121	-0.158	0.0234	-0.538	-0.13	1.27	0.805 (inactive)	-0.171	-0.112
C=C[C@H](CO)NS(=O)(=O)c1ccc(Br)cc1	-0.42	0.213	-0.116	0.243	0.315	0.456	0.827	0.297 (inactive)	0.447	0.257
[N-]=[N+]=Nc1ccccc1[C@@H]1OC(c2ccc(OCCCO)cc2)=N[C@]1(Cc1ccccc1)C(=O)N1CCOCC1	0.324	0.0788	0.14	0.781	1.55	1.26	1.2	-1.5 (inactive)	0.802	0.0053
O=C1C2C=CC(C(O)c3cccc4ccccc34)N(Nc3ccccc3F)C2C(=O)N1c1ccccc1 (stereo not given)	0.154	-0.371	-0.0209	0.64	1.67	1.27	1.23	0.856 (inactive)	1.23	-0.0672
O=C(N1CCCCC1)[C@]1(Cc2ccccc2)N=C(c2ccc(OCCCO)cc2)O[C@@H]1c1ccccc1	0.542	0.0149	-0.0183	0.541	1.51	1.03	0.884	-0.636 (inactive)	0.979	0.289
C=CCOC(=O)[C@H]1[C@@H]2C(=O)O[C@@H](c3ccccc3)[C@@H](c3ccccc3)N2[C@@H](c2ccc(OCCOC(=O)[C@@H]3C[C@@H]4C(=O)N[C@@H](CCCCNC(C)=O)C(=O)N4[C@@H]3c3ccc(O)cc3)cc2)[C@]12C(=O)Nc1ccccc12	-0.475	0.973	-0.0512	0.483	0.795	1.26	1.32	0.159 (inactive)	-0.0579	0.0176
C[C@H]1C2[C@H](Cc3ccccc3)NC(=O)[C@]23C(=O)N[C@H](Cc2ccccc2)C(=O)N2CCC[C@H]2C(=O)NC/C=C\C/C=C/C3[C@@H]2O[C@]12C (stereo not given in full)	-0.4	-0.217	-0.0439	0.293	0.451	0.455	-0.473	1.59 (inactive)	0.0114	-0.236
CC(C)CNC(=O)[C@@]1(Cc2ccccc2I)c2ccccc2C(=O)N(C2CCCCC2)[C@H]1c1ccc(CO)cc1	0.654	1.26	0.162	0.685	0.142	0.925	1.05	-3.41 (inactive)	0.481	0.702
O=C1O[C@H](c2ccccc2)[C@H](c2ccccc2)N2[C@H]1[C@@H](C(=O)N1CCCCCCC1)[C@]1(C(=O)Nc3ccc(C#CCCO)cc31)[C@H]2c1ccccc1OCCO	3.95	2.92	1.08	1.62	1.72	2.85	1.37	-0.851 (inactive)	3.77	4.26
C=CCN1C(=O)[C@]2(O[C@H](CCn3cc([C@H](O)c4ccccc4)nn3)[C@@H]([Si](C)(C)c3ccc(OC)cc3)[C@@H]2C)c2cc(N3CCC3=O)ccc21	-0.0453	0.334	0.0087	0.679	-0.255	1.9	1.14	-1.43 (inactive)	-0.282	0.0505
O=C(CS)NCCCCCCNC(=O)[C@@H]1C[C@@H]2C(=O)N[C@@H](Cc3ccccc3)C(=O)N2[C@@H]1c1cccc(OCCO)c1	0.0549	0.94	0.0589	0.956	1.08	0.659	1.23	3.09 (inactive)	0.616	-0.0994
